Nrf2 inh: Nrf2 qHTS screen for inhibitors | Potency, µM (top dose mostly 46 µM), inactives show at the highest dose activity change, negative = inhibition, hits mostly inhibitors | 360,000 compounds, 2.1% hits | A549 ARE-Fluc reporter, luciferase luminescence, 18-24 h; further: potency means the concentration at half of the fitted maximal effect; on the % scale 0 is the no-effect control and ±100 the full control effect; nearly all actives have a fitted effect of over 60% in size
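Concentration-response testing used A549 ARE_Fluc cells at 5000 cells/well. Following an 18-24 h compound incubation, viability was read by fluorescence (Ex 405/Em 525) and luciferase output by luminescence.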
ELG1 DNA repair: qHTS screen for small molecules that inhibit ELG1-dependent DNA repair in human embryonic kidney (HEK293T) cells expressing luciferase-tagged ELG1; HEK293T ELG1-luciferase reporter, luminescence, 16 h; DNA damage induced by 5-fluorouridine; Potency, µM (top dose mostly 46.1 µM), for inactives: at the highest dose activity change, negative = inhibition, usual class: inhibitors; 330,000 compounds, 2.3% hits; further: potency means the concentration at half of the fitted maximal effect; on the % scale 0 is the no-effect control and ±100 the full control effect; nearly all actives have a fitted effect of over 55% in size
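Step one: seed 2,000 cells per well. Step two: pin-transfer compound or DMSO alongside 5-fluorouridine. Step three: incubate 16 hr, 37 °C, 5% CO2. Step four: add ONE-Glo, wait 30 min, read luminescence.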
mIDH1 inhibitor: qHTS for Inhibitors of mutant isocitrate dehydrogenase 1 (IDH1): qHTS; IDH1-R132H enzyme, NADPH consumption, diaphorase/resazurin fluorescence; Isocitrate dehydrogenase [NADP] cytoplasmic (Homo sapiens), O75874; Potency, µM (doses to about 76.6 µM), inactives show top-dose activity change, negative = inhibition, most hits filed as inhibitors; 390,000 compounds, 0.093% hits; further: potency means the concentration at half of the fitted maximal effect; on the % scale 0 is the no-effect control and ±100 the full control effect; nearly all actives have a fitted effect of over 65% in size
Target sequence (O75874 whole entry R132H, stated change not applied): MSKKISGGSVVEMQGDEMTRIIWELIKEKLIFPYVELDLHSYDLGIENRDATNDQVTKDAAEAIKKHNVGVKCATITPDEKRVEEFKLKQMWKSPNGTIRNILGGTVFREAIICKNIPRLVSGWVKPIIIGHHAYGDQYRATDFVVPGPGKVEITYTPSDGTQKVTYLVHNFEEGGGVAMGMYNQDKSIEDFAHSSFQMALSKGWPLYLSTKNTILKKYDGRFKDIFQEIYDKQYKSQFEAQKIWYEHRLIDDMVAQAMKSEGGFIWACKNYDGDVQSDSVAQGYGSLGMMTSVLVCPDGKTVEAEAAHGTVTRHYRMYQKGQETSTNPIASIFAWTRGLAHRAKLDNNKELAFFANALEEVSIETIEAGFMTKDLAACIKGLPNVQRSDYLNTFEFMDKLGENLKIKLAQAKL
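IDH1-R132H (0.5 ug/mL dispensed) in pH 7.5 Tris buffer was preincubated 30 min with compound, then given a substrate mix of 0.016 mM NADPH and 2 mM alpha-KG for 80 min at room temperature; remaining NADPH was read by diaphorase/resazurin fluorescence.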
A549 viability: Nrf2 qHTS screen for inhibitors: counterscreen for cytotoxicity. A549 ARE-Fluc cells, CellTiter-Fluor viability, 18-24 h. Potency, µM (series often up to 46 µM), for inactives: top-dose activity change, negative = cytotoxicity, hits mostly inhibitors. 390,000 compounds, 0.16% hits. AID 504648, 2011; further: potency means the concentration at half of the fitted maximal effect; on the % scale 0 is the no-effect control and ±100 the full control effect
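A549 ARE-Fluc cells in 5% FBS OPTI-MEM, 5000 cells/well, rested 2 h then exposed to compounds in concentration-response for 18-24 h at 37 °C. Viability by CellTiter-Fluor fluorescence (Ex 405/Em 525) after 30 min; luciferase luminescence (BugLite, 15 min, RT) read afterwards.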
Nrf2 activator: qHTS of Nrf2 Activators; Potency, µM (doses to about 46.1 µM), without a hit: at the highest dose activation, usual class: activators; AREc32 ARE-luciferase reporter (MCF7-derived line), luminescence, 24 h; 410,000 compounds, 0.31% hits; further: potency means the concentration at half of the fitted maximal effect; % of control where 0% means no effect; nearly all actives have a fitted effect of over 65% in size
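Reporter line AREc32 (ARE-Fluc), seeded overnight in OPTI-MEM with 5% FBS; compound pin-transferred, 24 hr at 37 deg C, 5% CO2; luminescent read-out.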
Resorufin autofl: qHTS for Inhibitors of mutant isocitrate dehydrogenase 1 (IDH1): Cherrypicks Autofluorescence Interference; shares compounds with mIDH1 inhibitor; Resorufin detection reagent fluorescence interference, cell-free; inhibition of signal, % at 51.2 µM; 750 tested, under 10 active; AID 623980, 2012;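 further: 0% = wells with normal resorufin and full inhibition = wells lacking resorufin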
WT IDH1 inh: qHTS for Inhibitors of mutant isocitrate dehydrogenase 1 (IDH1): Cherrypicks in WT IDH1. AID 623995, 2012. WT IDH1 enzyme, NADPH diaphorase/resazurin fluorescence. Potency, µM (top dose mostly 115 µM), for the others: at the highest dose activity change, negative = inhibition, hits mostly inhibitors. 750 compounds, 9% hits. shares compounds with mIDH1 inhibitor;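 further: potency means the concentration at half of the fitted maximal effect; 0% = full WT IDH1 enzyme control and full inhibition = no enzyme wells; nearly all actives have a fitted effect of over 55% in size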
Target sequence (O75874 whole entry, looked up): as the sequence (O75874 whole entry R132H, stated change not applied) above, with H132R counted along it
mIDH1 confirm: qHTS for Inhibitors of mutant isocitrate dehydrogenase 1 (IDH1): Confirmation of Cherrypicks; shares compounds with mIDH1 inhibitor; 750 compounds, 83% hits; IDH1 R132H enzyme, NADPH diaphorase/resazurin fluorescence; Potency, µM (titrated, usually from 76.6 µM), for inactives: at the highest dose activity change, negative = inhibition, usual class: inhibitors; further: potency means the concentration at half of the fitted maximal effect; nearly all actives have a fitted effect of over 50% in size
* marks the source's active call; other numbers are inactive results. Hits are enriched below; roughly 3.8% of the tested compounds scored in any of these assays. The call rests on the fitted dose curve; in most records, active means well fitted curve in the direction sought with a large enough effect; inconclusive means small, poorly fitted or top-dose-only effect, or another doubt; inactive means no such curve, though single readings can be large; an effect the other way counts as inactive or inconclusive.

What do the screens show for `Cn1c2ccccc2c2ccc3c(c21)C(=O)C=CC3=O`?
Nrf2 inh: -8.5%; mIDH1 inhibitor: 23.3µM*; A549 viability: -25.0%; Nrf2 activator: 6.2%; Resorufin autofl: -0.1; WT IDH1 inh: -30.0%; mIDH1 confirm: 10µM*

Results for COc1cc(NC(=O)C(OC(=O)CNC(=O)c2ccccc2)c2ccccc2)cc(OC)c1 (stereo not drawn) ?
Nrf2 inh: -17.7%; A549 viability: -3.0%

How did O=C(Nc1cccc2cccnc12)c1ccc(Br)cc1 do in these assays?
Nrf2 inh: 16.3%; A549 viability: -2.8%

What do the screens show for `CC1Sc2ccc(S(=O)(=O)N3CCN(c4cccc(Cl)c4)CC3)cc2NC1=O` (stereo not drawn)?
Nrf2 inh: -5.7%; ELG1 DNA repair: -1.1%; mIDH1 inhibitor: -3.4%; A549 viability: -3.3%; Nrf2 activator: 0.6%

Results for CCc1nc(N2CCN(C(=O)CCl)CC2)c2c3c(sc2n1)CC(C)CC3 (stereo not drawn) ?
Nrf2 inh: 0.7%; ELG1 DNA repair: -20.4%; mIDH1 inhibitor: inconclusive; A549 viability: -5.4%; Nrf2 activator: inconclusive; Resorufin autofl: -7.0; WT IDH1 inh: 50.1µM*; mIDH1 confirm: 10µM*

Results for NS(=O)(=O)c1ccc(N/N=C/c2ccc(C(=O)O)cc2)c([N+](=O)[O-])c1 ?
Nrf2 inh: 0.6%; ELG1 DNA repair: -5.3%; mIDH1 inhibitor: 4.6%; A549 viability: -14.9%; Nrf2 activator: -0.4%

Results for COc1ccc(S(=O)(=O)N2CCOCC2)cc1NC(=O)Cc1ccccc1Cl ?
Nrf2 inh: 0.2%; ELG1 DNA repair: 12.5%; mIDH1 inhibitor: -1.6%; A549 viability: 2.8%; Nrf2 activator: -0.1%

What do the screens show for `O=C1C(F)=CC(COC(c2ccccc2)(c2ccccc2)c2ccccc2)OC1n1cc(F)c(=O)[nH]c1=O` (stereo not drawn)?
Nrf2 inh: inconclusive; mIDH1 inhibitor: 26.1µM*; A549 viability: -16.0%; Nrf2 activator: 16.7%; Resorufin autofl: -2.9; WT IDH1 inh: 50.1µM*; mIDH1 confirm: 11.2µM*

What do the screens show for `COc1ccccc1/C=C/C(C)=O`?
Nrf2 inh: 5.1%; ELG1 DNA repair: 2.1%; mIDH1 inhibitor: 15.8%; A549 viability: 0.3%; Nrf2 activator: 16.4%

Results for O=C(NC1CCCCC1)C(c1ccco1)N(C(=O)c1csnn1)c1cccc(Cl)c1 (stereo not drawn) ?
Nrf2 inh: 1.0%; ELG1 DNA repair: 1.0%; mIDH1 inhibitor: inconclusive; A549 viability: 1.3%; Nrf2 activator: 2.0%; Resorufin autofl: 0.3; WT IDH1 inh: -1.5%; mIDH1 confirm: 28.2µM*

How did CC(=O)OCC(=O)[C@@]12OC3(CCCC3)O[C@@H]1C[C@H]1[C@@H]3CCC4=CC(=O)C=C[C@]4(C)[C@@]3(F)[C@@H](O)C[C@@]12C do in these assays?
Nrf2 inh: inconclusive; ELG1 DNA repair: -1.2%; mIDH1 inhibitor: 14.1µM*; A549 viability: -6.2%; Nrf2 activator: 6.1%; Resorufin autofl: 4.5; WT IDH1 inh: -11.3%; mIDH1 confirm: 7.08µM*

How did O=C(NC1CCCC1)C(c1ccccc1)N(C(=O)c1csnn1)c1ccccc1F (stereo not drawn) do in these assays?
Nrf2 inh: -14.0%; ELG1 DNA repair: -3.9%; mIDH1 inhibitor: inconclusive; A549 viability: -6.3%; Nrf2 activator: -1.1%; Resorufin autofl: -6.5; WT IDH1 inh: -2.1%; mIDH1 confirm: 25.1µM*

Results for CCOC(=O)c1c(CSC(=N)N)n(C)c2cc(Br)c(OC(C)=O)cc12 ?
Nrf2 inh: -11.4%; ELG1 DNA repair: 17.5%; mIDH1 inhibitor: inconclusive; A549 viability: -8.2%; Nrf2 activator: inconclusive; Resorufin autofl: -8.6; WT IDH1 inh: 2.5%; mIDH1 confirm: 14.1µM*

What do the screens show for `CCOc1cccc(N(C(=O)Cc2cccs2)C(C(=O)NC2CCCCC2)c2cccn2C)c1` (stereo not drawn)?
Nrf2 inh: -17.0%; ELG1 DNA repair: inconclusive; mIDH1 inhibitor: inconclusive; A549 viability: -0.8%; Nrf2 activator: 2.2%; Resorufin autofl: -1.6; WT IDH1 inh: 7.5%; mIDH1 confirm: 15.8µM*

How did COc1ccc2c(c1)c1ccc3c(c1n2C)C(=O)C=CC3=O do in these assays?
Nrf2 inh: -6.3%; ELG1 DNA repair: -10.0%; mIDH1 inhibitor: 35.5µM*; A549 viability: -21.3%; Nrf2 activator: 12.4%; Resorufin autofl: -0.2; WT IDH1 inh: 138.0%; mIDH1 confirm: 22.4µM*

Results for CCN(CC)C(=O)c1sc2c(c1C)c(=O)n(CCc1ccccc1)c(=O)n2Cc1cccc(Cl)c1 ?
mIDH1 inhibitor: 31.6µM*; A549 viability: -10.4%; Nrf2 activator: 0.4%; Resorufin autofl: -5.7; WT IDH1 inh: 3.0%; mIDH1 confirm: 11.2µM*

What do the screens show for `CCOC(=O)C1=C(c2ccccc2)NC(SCC)=C(C#N)C1c1cccnc1` (stereo not drawn)?
ELG1 DNA repair: 24.1%; mIDH1 inhibitor: inconclusive; A549 viability: -16.1%; Nrf2 activator: 5.9%; Resorufin autofl: -1.2; WT IDH1 inh: -0.3%; mIDH1 confirm: 15.8µM*
